Reference: PubChem BioAssay (NCI)
Compounds without any hit were thinned out: in the full panel of roughly 79,000, 15% have a hit. A number with no mark means an inactive call. Active and inactive are the calls of the source. No stated cut-off is given here; in the data, active means growth inhibition above about 70%; inactive means the rest.

How the values were obtained:
[1] = NCI Yeast Anticancer Drug Screen. Data for the rad50 strain (AID 155);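 further: 0% = growth of vehicle-only cultures of the same strain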; conditions: S. cerevisiae rad50 strain growth inhibition, stronger effect = higher value
Outline: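 Inhibition values express reduced yeast growth in compound-treated cultures relative to vehicle-treated controls.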

[2] = NCI Yeast Anticancer Drug Screen. Data for the mec2-1 strain (AID 157); conditions: S. cerevisiae mec2-1 strain, stronger effect = higher value
Outline: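 Readout is yeast growth inhibition, normalised to vehicle-treated controls, in the mec2-1 strain exposed to compound.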

[3] = NCI Yeast Anticancer Drug Screen. Data for the sgs1 mgt1 strain (AID 161);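 further: 0% = growth of cultures given vehicle only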; conditions: S. cerevisiae sgs1 mgt1 strain, stronger effect = higher value
Outline: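 Compounds are added to genetically altered yeast, and growth is compared with cultures given vehicle alone to give percent inhibition.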

[4] = NCI Yeast Anticancer Drug Screen. Data for the bub3 strain (AID 167); conditions: S. cerevisiae bub3 mutant strain, stronger effect = higher value
Outline: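 Steps: expose the mutant yeast strain to compound; grow alongside vehicle-treated cultures; measure growth; express inhibition against the vehicle cultures.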

[5] = NCI Yeast Anticancer Drug Screen. Data for the mlh1 rad18 strain (AID 175); conditions: S. cerevisiae mlh1 rad18 strain growth inhibition, stronger effect = higher value
Outline: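 Test agents were incubated with a yeast strain of defined genotype (DNA damage repair defect). Inhibition of growth was derived by comparison with vehicle-exposed cultures.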

[6] = NCI Yeast Anticancer Drug Screen. Data for the cln2 rad14 strain (AID 165);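 further: 0% = growth equal to vehicle treated cultures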; conditions: S. cerevisiae cln2 rad14 strain, stronger effect = higher value
Outline: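 Relative to vehicle controls, growth inhibition of compound-treated cln2 rad14 yeast was recorded.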

[7] = at 5.0 µM (retest, dose inferred, filed as 0.5)
[8] = at 50.0 µM (retest, dose inferred, filed as 5.0)

## OC(CNc1ccnc2cc(Cl)ccc12)CNc1ccnc2cc(Cl)ccc12
[1]; [7]
  growth inhibition: -2%
[1]; [8]
  growth inhibition: 34%
[1]; at 50.0 µM
  growth inhibition: 40%
[2]; [7]
  growth inhibition: 0%
[2]; [8]
  growth inhibition: 31%
[2]; at 50.0 µM
  growth inhibition: 23.1%
[3]; [7]
  growth inhibition: 0%
[3]; [8]
  growth inhibition: 46%
[3]; at 50.0 µM
  growth inhibition: 15.6%
[4]; [7]
  growth inhibition: -2%
[4]; [8]
  growth inhibition: 41%
[4]; at 50.0 µM
  growth inhibition: 2.8%
[5]; [7]
  growth inhibition: 2%
[5]; [8]
  growth inhibition: 60%
[5]; at 50.0 µM
  growth inhibition: 85.7% (active)

## N#C/C=C(\c1ccccc1)c1c[nH]c2ccccc12
[1]; [7]
  growth inhibition: -144%
[1]; [8]
  growth inhibition: 97% (active)
[1]; at 50.0 µM
  growth inhibition: 97.5% (active)
[2]; [7]
  growth inhibition: -46%
[2]; [8]
  growth inhibition: 99% (active)
[2]; at 50.0 µM
  growth inhibition: 98.1% (active)
[3]; [7]
  growth inhibition: -62%
[3]; [8]
  growth inhibition: 98% (active)
[3]; at 50.0 µM
  growth inhibition: 98.7% (active)
[6]; [7]
  growth inhibition: -58%
[6]; [8]
  growth inhibition: 98% (active)
[6]; at 50.0 µM
  growth inhibition: 95.8% (active)
[5]; [7]
  growth inhibition: -120%
[5]; [8]
  growth inhibition: 98% (active)
[5]; at 50.0 µM
  growth inhibition: 98.2% (active)

## c1ccc(NCCSc2nc3ccccc3s2)cc1
[1]; [7]
  growth inhibition: 6%
[1]; [8]
  growth inhibition: 44%
[1]; at 50.0 µM
  growth inhibition: 42.3%
[2]; [7]
  growth inhibition: 9%
[2]; [8]
  growth inhibition: 22%
[2]; at 50.0 µM
  growth inhibition: 27.4%
[3]; [7]
  growth inhibition: 2%
[3]; [8]
  growth inhibition: 80% (active)
[3]; at 50.0 µM
  growth inhibition: 26%
[6]; [7]
  growth inhibition: -21%
[6]; [8]
  growth inhibition: 43%
[6]; at 50.0 µM
  growth inhibition: 8.55%
[5]; [7]
  growth inhibition: 8%
[5]; [8]
  growth inhibition: 77% (active)
[5]; at 50.0 µM
  growth inhibition: 77.7% (active)

## Cc1ccc(O)c(C(c2cccc(C(c3cc(C)ccc3O)c3cc(C)ccc3O)c2)c2cc(C)ccc2O)c1
[1]; [7]
  growth inhibition: 66%
[1]; [8]
  growth inhibition: 94% (active)
[1]; at 50.0 µM
  growth inhibition: 95.5% (active)
[2]; [7]
  growth inhibition: 54%
[2]; [8]
  growth inhibition: 97% (active)
[2]; at 50.0 µM
  growth inhibition: 95.4% (active)
[6]; [7]
  growth inhibition: 66%
[6]; [8]
  growth inhibition: 96% (active)
[6]; at 50.0 µM
  growth inhibition: 91.6% (active)
[4]; [7]
  growth inhibition: 72% (active)
[4]; [8]
  growth inhibition: 96% (active)
[4]; at 50.0 µM
  growth inhibition: 95.7% (active)
[5]; [7]
  growth inhibition: 78% (active)
[5]; [8]
  growth inhibition: 96% (active)
[5]; at 50.0 µM
  growth inhibition: 95.8% (active)

## C/C(=N/Nc1ccc([N+](=O)[O-])cc1[N+](=O)[O-])C1=CCC(C(C)(C)C)CC1 (stereo not given)
[1]; [7]
  growth inhibition: 7%
[1]; [8]
  growth inhibition: 2%
[1]; at 50.0 µM
  growth inhibition: -6.7%
[2]; [7]
  growth inhibition: -4%
[2]; [8]
  growth inhibition: -11%
[2]; at 50.0 µM
  growth inhibition: -32.5%
[6]; [7]
  growth inhibition: 4%
[6]; [8]
  growth inhibition: -1%
[6]; at 50.0 µM
  growth inhibition: 38.8%
[4]; [7]
  growth inhibition: -3%
[4]; [8]
  growth inhibition: -1%
[4]; at 50.0 µM
  growth inhibition: -11.6%
[5]; [7]
  growth inhibition: -7%
[5]; [8]
  growth inhibition: -6%
[5]; at 50.0 µM
  growth inhibition: 11.8%

## CCC1(c2ccc(N3C(=O)c4ccccc4C3=O)cc2)CCC(=O)NC1=O (stereo not given)
[1]; [7]
  growth inhibition: 1%
[1]; [8]
  growth inhibition: -3%
[1]; at 50.0 µM
  growth inhibition: -5.4%
[2]; [7]
  growth inhibition: -36%
[2]; [8]
  growth inhibition: -24%
[2]; at 50.0 µM
  growth inhibition: -13.2%
[3]; [7]
  growth inhibition: -20%
[3]; [8]
  growth inhibition: 5%
[3]; at 50.0 µM
  growth inhibition: 86.3% (active)
[4]; [7]
  growth inhibition: -17%
[4]; [8]
  growth inhibition: -19%
[4]; at 50.0 µM
  growth inhibition: -8.6%
[5]; [7]
  growth inhibition: -27%
[5]; [8]
  growth inhibition: -25%
[5]; at 50.0 µM
  growth inhibition: 5.4%

## CC(C)CCCCCCCCCCCCC(=O)NCC(=O)NC1C(C)OC(Nc2ncnc3nc[nH]c23)C(O)C1O (stereo not given)
[1]; [7]
  growth inhibition: 22%
[1]; [8]
  growth inhibition: 22%
[1]; at 50.0 µM
  growth inhibition: 29.1%
[2]; [7]
  growth inhibition: 54%
[2]; [8]
  growth inhibition: 32%
[2]; at 50.0 µM
  growth inhibition: 9.55%
[6]; [7]
  growth inhibition: 5%
[6]; [8]
  growth inhibition: 10%
[6]; at 50.0 µM
  growth inhibition: 2.2%
[4]; [7]
  growth inhibition: 58%
[4]; [8]
  growth inhibition: 23%
[4]; at 50.0 µM
  growth inhibition: 77.1% (active)
[5]; [7]
  growth inhibition: 52%
[5]; [8]
  growth inhibition: 35%
[5]; at 50.0 µM
  growth inhibition: 19.4%

## CC1CC(c2ccccc2)CC(C)N1c1ccc2ccccc2c1 (stereo not given)
[1]; [7]
  growth inhibition: 9%
[1]; [8]
  growth inhibition: 82% (active)
[1]; at 50.0 µM
  growth inhibition: 77.8% (active)
[2]; [7]
  growth inhibition: 13%
[2]; [8]
  growth inhibition: 74% (active)
[2]; at 50.0 µM
  growth inhibition: 69.3%
[3]; [7]
  growth inhibition: 1%
[3]; at 50.0 µM
  growth inhibition: 77% (active)
[6]; [7]
  growth inhibition: 5%
[6]; [8]
  growth inhibition: 61%
[6]; at 50.0 µM
  growth inhibition: 36.4%
[4]; [7]
  growth inhibition: 0%
[4]; [8]
  growth inhibition: 65%
[4]; at 50.0 µM
  growth inhibition: 93.7% (active)
[5]; [7]
  growth inhibition: 2%
[5]; [8]
  growth inhibition: 84% (active)
[5]; at 50.0 µM
  growth inhibition: 93.3% (active)

## COC(OC)(c1ccccc1)C(I)I
[1]; [7]
  growth inhibition: 100% (active)
[1]; [8]
  growth inhibition: 100% (active)
[1]; at 50.0 µM
  growth inhibition: 99% (active)
[2]; [7]
  growth inhibition: 100% (active)
[2]; [8]
  growth inhibition: 100% (active)
[2]; at 50.0 µM
  growth inhibition: 99.4% (active)
[3]; [7]
  growth inhibition: 100% (active)
[3]; [8]
  growth inhibition: 100% (active)
[3]; at 50.0 µM
  growth inhibition: 99.3% (active)
[6]; [7]
  growth inhibition: 100% (active)
[6]; [8]
  growth inhibition: 99% (active)
[6]; at 50.0 µM
  growth inhibition: 99.5% (active)
[5]; [7]
  growth inhibition: 100% (active)
[5]; [8]
  growth inhibition: 99% (active)
[5]; at 50.0 µM
  growth inhibition: 99.5% (active)

## Cc1ccc(I)c(C(C)(C)O)c1
[1]; [7]
  growth inhibition: 4%
[1]; [8]
  growth inhibition: 71% (active)
[1]; at 50.0 µM
  growth inhibition: 94.8% (active)
[2]; [7]
  growth inhibition: 4%
[2]; [8]
  growth inhibition: 75% (active)
[2]; at 50.0 µM
  growth inhibition: 56.6%
[3]; [7]
  growth inhibition: 4%
[3]; [8]
  growth inhibition: 77% (active)
[3]; at 50.0 µM
  growth inhibition: 58.6%
[4]; [7]
  growth inhibition: -1%
[4]; [8]
  growth inhibition: 86% (active)
[4]; at 50.0 µM
  growth inhibition: 95.2% (active)
[5]; [7]
  growth inhibition: 7%
[5]; [8]
  growth inhibition: 91% (active)
[5]; at 50.0 µM
  growth inhibition: 70.2% (active)

## Nc1nnc(-c2cc([N+](=O)[O-])cc([N+](=O)[O-])c2)o1
[1]; [7]
  growth inhibition: -16%
[1]; [8]
  growth inhibition: -2%
[1]; at 50.0 µM
  growth inhibition: 22.8%
[2]; [7]
  growth inhibition: -4%
[2]; [8]
  growth inhibition: -5%
[2]; at 50.0 µM
  growth inhibition: 14.6%
[3]; [7]
  growth inhibition: -1%
[3]; [8]
  growth inhibition: 14%
[3]; at 50.0 µM
  growth inhibition: 15.1%
[6]; [7]
  growth inhibition: 6%
[6]; [8]
  growth inhibition: 20%
[6]; at 50.0 µM
  growth inhibition: -20.2%
[4]; [7]
  growth inhibition: 3%
[4]; [8]
  growth inhibition: 7%
[4]; at 50.0 µM
  growth inhibition: -19.2%
[5]; [7]
  growth inhibition: -21%
[5]; [8]
  growth inhibition: 3%
[5]; at 50.0 µM
  growth inhibition: 31.9%
